# Data as given in PubChem BioAssay (NCI).
# This is part of a sample that, as a whole, favours compounds with a hit. Of some 83,000 tested, about 20% had one in any assay.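 Single-dose data. Exposure time 48 hours. Values below 10 considered active.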 Unmarked numbers belong to inactive results. Calls of active or inactive are those of the source.
# Experiments:
# Experiment in all cases: NCI-60 one-dose screen, 48 h (100 = growth as untreated, 0 = no growth, -100 = all killed)
# Conditions in all cases: 10 µM unless noted
# NCI-H23 lung = system: NCI-H23 lung
# NCI-H226 lung = system: NCI-H226 lung
# NCI-H322M lung = system: NCI-H322M lung
# HOP-62 NSCLC = system: HOP-62 NSCLC
# NCI-H460 lung = system: NCI-H460 lung
# HOP-92 NSCLC = system: HOP-92 NSCLC
# NCI-H522 lung = system: NCI-H522 lung
# A549/ATCC NSCLC = system: A549/ATCC NSCLC
# 786-0 renal = system: 786-0 renal
# COLO 205 colon = system: COLO 205 colon
SMILES,growth (NCI-H23 lung),growth (NCI-H226 lung),growth (NCI-H322M lung),growth (HOP-62 NSCLC),growth (NCI-H460 lung),growth (HOP-92 NSCLC),growth (NCI-H522 lung),growth (A549/ATCC NSCLC),growth (786-0 renal),growth (COLO 205 colon)
Cc1cc(O)c(C2=NN(c3ccc(S(N)(=O)=O)cc3)C(c3ccccc3O)C2)cc1Cl (stereo not given),-19.9% (active),0.355% (active),46.8%,-3.51% (active),-47.9% (active),5.49% (active),-56.8% (active),3.15% (active),-55.7% (active),-94.4% (active)
O=C(CCN1C(=O)/C(=C/c2ccc(O)cc2)SC1=S)Nc1ccccc1,91.9%,90.9%,95%,85.9%,106%,89.6%,80.1%,93.3%,105%,125%
CC(=O)CC(c1ccccc1)c1c(C)[nH]c2ccccc12 (stereo not given),81.9%,89.7%,100%,93.1%,106%,94.3%,94.4%,99.5%,104%,107%
O=C(/C=C/c1ccc([N+](=O)[O-])o1)NNC(=O)c1cc2ccccc2cc1O,6.76% (active),0.682% (active),23.3%,27.5%,9.04% (active),4.15% (active),-79.5% (active),32.4%,-23.8% (active),-7.38% (active)
O=[N+]([O-])c1ccc(Cl)c(-c2cc(CCCCO)on2)c1,101%,93.5%,96.3%,106%,109%,94.2%,93.8%,92.9%,98.6%,131%
O=c1c2cc(F)ccc2sc2c(NCCCNCCO)nc3ccccc3c12,66.9%,80.8%,50%,46.5%,-71.3% (active),3.78% (active),20.4%,33.9%,51.9%,-56.4% (active)
c1ccc(Cc2nn3cc(-c4ccccc4)nc3s2)cc1,97.8%,117%,98.4%,104%,102%,109%,80.1%,91.3%,86.3%,118%
NC1=NC(c2cccc(Br)c2)c2sc3ccc(Cl)cc3c2N1 (stereo not given),86.3%,78.4%,89.6%,91.5%,98.6%,96.7%,87.8%,98%,94.8%,100%
CNCCCNc1nc2ccccc2c2c(=O)c3cc(F)ccc3sc12,70.1%,81.7%,55.9%,47.9%,-52.9% (active),28.9%,24.8%,37.9%,61.5%,-47.8% (active)
COc1ccc2c(c1)/C(=C/c1sc(=S)n(Cc3ccco3)c1O)C=N2,51%,71.4%,89%,39.6%,9.07% (active),77.5%,32.5%,57.9%,46.2%,25.4%
C[N+]1=C(/C=C/c2ccc(O)c3ncccc23)C(C)(C)c2ccccc21,80.1%,15%,97.4%,30%,32.8%,87.1%,51.9%,17.9%,66.7%,35.7%
Cc1cc(C)c(-c2c(N)cc(Br)cc2Br)c(N)c1,70.9%,76.3%,102%,39.4%,83%,-6% (active),62.9%,55.5%,45.9%,54%
CC(=O)Oc1ccccc1C(=O)N=C1[Se]CCCN1C(=O)c1ccccc1OC(C)=O,6.41% (active),-19.1% (active),-5.61% (active),17.7%,5.16% (active),-10.3% (active),73.3%,77.9%,95.9%,114%
CCCCCCNC(=O)Oc1ccc(/C(=C(\C)c2ccc(OC)cc2)c2ccc(OCCN3CCCCC3)cc2)cc1,64.6%,95.6%,90.3%,72%,52.7%,67.6%,72.7%,61.7%,41.7%,16.3%
